An excerpt weighted towards active compounds, which were near 3.5% of everything screened.
FBW7 act – FBW7 E3 ligase activators, primary screen, biochemical, AlphaScreen, human; actives 0.13% (n = 650,000); normalized activity (activation), % at 26.1 µM; F-box/WD repeat-containing protein 7 (Homo sapiens), Q969H0; AlphaScreen FBW7–phospho-cyclin E peptide binding, activator screen; in the data active means normalized activity above about 1.9%;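 further: purified mutant Fbw7 with reduced substrate affinity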
GPR151 activ – activators of human GPR151, primary screen, cell-based, PathHunter beta-arrestin, luminescence. PathHunter beta-arrestin GPR151 cells. activation, % at 11.2 µM. actives 1% (n = 650,000). AID 1508602, 2020; in the data active means activation above about 4.9%;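 further: 0% = median of compound wells and 100% = cells with positive control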
Target sequence (Q8TDV0 whole entry, looked up): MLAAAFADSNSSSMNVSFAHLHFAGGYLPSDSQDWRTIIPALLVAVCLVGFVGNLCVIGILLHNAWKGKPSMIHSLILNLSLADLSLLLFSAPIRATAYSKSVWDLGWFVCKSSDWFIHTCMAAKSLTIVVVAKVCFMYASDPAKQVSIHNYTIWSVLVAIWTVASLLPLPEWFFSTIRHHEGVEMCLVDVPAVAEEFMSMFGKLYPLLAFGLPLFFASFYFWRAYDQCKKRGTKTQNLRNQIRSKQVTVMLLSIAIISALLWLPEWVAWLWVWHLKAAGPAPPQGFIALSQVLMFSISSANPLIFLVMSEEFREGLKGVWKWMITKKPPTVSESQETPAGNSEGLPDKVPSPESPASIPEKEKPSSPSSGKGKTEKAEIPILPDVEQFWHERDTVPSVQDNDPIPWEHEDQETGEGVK
TEAD-YAP inh – TEAD-YAP interaction inhibition, primary screen, TEAD-YAP interaction inhibitor project, luminescence, HEK-TIYL cells. TEAD-Gal4/YAP UAS-luciferase luminescence. inhibition, % at 9.12 µM. actives 1.4% (n = 640,000). AID 1259422, 2018; in the data active means inhibition above about 32%;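 further: 0% = median of test compound wells and 100% = reference inhibitor wells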
MITF primary – MITF inhibitors, primary screen, biochemical, AlphaScreen, human; Microphthalmia-associated transcription factor (Homo sapiens), O75030; AlphaScreen MITF homodimerization, bead proximity signal; inhibition, % at 2.6 µM; actives 0.91% (n = 650,000); in the data active means inhibition above about 50%;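 further: 0% = vehicle wells with protein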
* = called active by the depositor.

SMILES	FBW7 act	GPR151 activ	TEAD-YAP inh	MITF primary
O=C(N/N=C/c1ccc([N+](=O)[O-])cc1)c1cccc(O)c1	0	-2	40*	12
COc1ccc(C2=NS(=O)(=O)N(C)C(C(=O)NC(C)(C)C)=C2)cc1	1	-3	2	24
Cn1nc(CC(=O)NCc2ccco2)c2ccccc2c1=O	1	0	11	23
O=C1CC(c2ccc3c(c2)OCCCCO3)Oc2ccccc21 (configuration not stated)	0	0	59*	0
CNC(=S)N/N=C\c1ccc([N+](=O)[O-])cc1	0	-1	34*	2
COc1cccc(C(=O)/C=C\Nc2ccc(Br)cc2)c1	0	-9	54*	-14
COc1cc(/C=C2\SC(=Nc3ccccc3OC)NC2=O)ccc1O	0	-2	57*	2
Cc1ccc(I)c(NS(=O)(=O)c2ccc(Cl)c(N)c2)c1	0	1	-12	-14
CCOC1(OCC)N=C(N)C2(C#N)C(c3ccc(OC)c(OC)c3)C12C#N (configuration not stated)	0	-1	9	25
COc1cc(C(Nc2cccc(C)n2)c2ccc3ccc(C)nc3c2O)cc(OC)c1O (configuration not stated)	0	2	33*	3
COc1cc(Nc2nc(-c3ccccc3)nc3nc[nH]c23)cc(OC)c1OC	0	0	60*	5
C=CCN(c1ccccc1)S(=O)(=O)c1ccc(F)c(C(=O)NCCc2ccccc2)c1	0	0	35*	2
O=C(O)c1n[nH]c2c1CCCC2	0	-1	-8	5
CC(C)(C)NS(=O)(=O)c1cc(Br)cc2c1N(C(=O)C1CC1)CC2	0	1	-5	-6
Cc1cccc(N2CCN(C(=O)c3c(-c4ccccc4)noc3C)CC2)c1C	0	0	53*	-7
C=CCc1cc(OC)ccc1OCCNCCN	0	1	6	24
CC(C(=O)Nc1ccc(I)cc1)(C(F)(F)F)C(F)(F)F	0	-1	4	14
Cc1onc(-c2c(Cl)cccc2Cl)c1C(=O)Nc1nc2ccc([N+](=O)[O-])cc2s1	0	-1	49*	-10
O=C(COc1ccccc1Br)NCc1ccccc1	0	2	-17	-17
COc1cccc(N=c2ssc3c2-c2cc(C)cc(C)c2NC3(C)C)c1	0	-2	-5	18
CCn1nnc(NC(=O)c2ccc(OC(C)C)cc2)n1	0	-5	44*	9
COc1ccc2ccccc2c1C(=O)/C=C/c1cccnc1	1	-1	85*	20
COc1cccc(C(=O)N2CCN(Cc3ccc4ccccc4c3)CC2)c1	0	-1	9	7
CCc1cccc(NC(=O)Oc2ccc(C)c(C)c2)c1	0	1	-11	-7
COCCCNC(=O)c1cnn(-c2nccc(-c3ccc(OC)c(F)c3)n2)c1C1CC1	0	-1	48*	13
SMILES	FBW7 act	GPR151 activ	TEAD-YAP inh	MITF primary
O=C(Nc1ccc2c(c1)OCCO2)c1ccccc1Br	0	-3	37*	-4
Cc1ccc(OC(=O)c2ccccc2[N+](=O)[O-])cc1	0	1	-2	2
COc1ccc2cc(-c3csc(N)n3)ccc2c1	0	-5	32*	10
Cc1ccc2nc(SCC(=O)N3CC(=O)Nc4ccccc43)c(C#N)cc2c1	0	0	49*	17
COc1cc(/C=N/NC(=O)c2cccc(NC(C)=O)c2)cc(Cl)c1O	0	0	0	63*
CCC(=O)Nc1cccc(NC(=O)CSc2nnnn2-c2ccccc2)c1	0	-1	8	5
C=CCn1c(COc2ccc(Cl)cc2)nnc1SCCN	0	3	-4	29
Cc1cc(/C=N/N2CCOCC2)cc(C)c1O	0	-1	-4	-7
COc1ccc(/C=C2\Oc3cc(OC(=O)c4cccnc4)ccc3C2=O)cc1	0	0	41*	21
CCOc1cc(Br)c(CNCCCN2CCOCC2)cc1OCC	0	3	8	1
CC(C)CS(=O)(=O)C1=NSC2=NC(=O)/C(=C\c3ccc([N+](=O)[O-])o3)C(=N)N21	0	0	0	66*

High-throughput results: PubChem, The Scripps Research Institute Molecular Screening Center
